Holding throughout (test): qHTS profiling for inhibitors of Plasmodium falciparum proliferation (AID 504749); further: nearly all actives have a fitted effect of over 60% in size
Common to all, as to settings: P. falciparum in erythrocytes, SYBR Green DNA, 72 h; series mostly up to 28.7 µM
In general terms: qHTS replaces the single test concentration by a dilution series.

In one experiment the test system is CP201. A digest of the protocol: (§1)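 Quantitative HTS: compounds pinned into medium, infected erythrocytes added (0.3% parasitemia, 2.5% hematocrit), 72 h culture at 37 C under 5% CO2. Saponin/Triton lysis with SYBR Green I, overnight RT, then fluorescence read.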
The next experiment relates to CP203. A digest of the protocol:
as §1

For the next experiment, the system named is CP211. A digest of the protocol:
as §1

The subject of the next experiment is CP215. A digest of the protocol: as §1
Another experiment relates to CP217. A digest of the protocol: as §1
In a further experiment the test system is CP237. A digest of the protocol:
as §1

In the next experiment the test system is CP238. A digest of the protocol:
as §1

A further experiment has as its system CP247. A digest of the protocol:
as §1

For the next experiment, the system named is CP252. A digest of the protocol: as §1
In a further experiment the test system is CP250. A digest of the protocol: as §1

Records with an inconclusive call do not appear. Active and inactive are the calls of the source. The call rests on the fitted dose curve; in most records, active means well fitted inhibition curve with a large enough effect; inconclusive means small, poorly fitted or top-dose-only effect; inactive means flat fitted curve, though single readings scatter.
Potency means the concentration at half of the fitted maximal effect.

Regarding `C#CCN(C)CCCOc1ccc(Cl)cc1Cl`, the Potency result in the experiment with CP201, in the experiment on CP203, in the experiment with CP211, with CP215, in the experiment on CP217 and in the experiment on CP237 was “inactive” each time. In addition, the Potency result in the experiment on CP238, with CP247 and in the experiment on CP252 was “inactive” each time.

As for `CCN(CC)CCOCCOC(=O)C1(c2ccccc2)CCCC1`, the Potency result in the experiment with CP201, in the experiment with CP211 and with CP252 was “inactive” each time. Further, the Potency was 6.75 µM (active) in the experiment with CP203, 15.1 µM (active) with CP215, 11.2 µM (active) in the experiment on CP217 and 2.51 µM (active) in the experiment with CP237.

Regarding `CCN(Cc1ccncc1)C(=O)C(CO)c1ccccc1` (stereo unspecified), the Potency entry in the experiment with CP201, in the experiment on CP203, in the experiment on CP211, in the experiment with CP215, in the experiment on CP217 and in the experiment with CP237 was “inactive” throughout. The Potency result with CP238, in the experiment with CP247, with CP250 and in the experiment on CP252 was “inactive” throughout.

Regarding `CC(=O)Oc1cc(C(C)C)c(OCCN(C)C)cc1C`, the Potency entry in the experiment on CP201, with CP203, in the experiment on CP211, in the experiment with CP217, in the experiment with CP237 and in the experiment on CP238 was “inactive” each time. Also, the Potency result in the experiment with CP247, with CP250 and in the experiment on CP252 was “inactive” throughout.

`C[N+](C)(C)CCOC(N)=O`: the Potency result in the experiment on CP201, in the experiment on CP203, in the experiment with CP211, in the experiment on CP215, with CP217 and in the experiment on CP237 was “inactive” throughout. The Potency result in the experiment on CP238, in the experiment on CP247, in the experiment with CP250 and with CP252 was “inactive” each time.

As for `CCN(CC)CC(=O)Nc1c(C)cccc1C`, the Potency result in the experiment on CP201, in the experiment on CP203, with CP211, with CP215, with CP217 and with CP238 was “inactive” each time. In addition, the Potency entry in the experiment with CP247, with CP250 and in the experiment with CP252 was “inactive” in each case.

Consider `COCC(=O)O[C@]1(CCN(C)CCCc2nc3ccccc3[nH]2)CCc2cc(F)ccc2[C@@H]1C(C)C`, for which the Potency in the experiment on CP201 was 8.49 µM (active); with CP203, 1.9 µM (active); in the experiment on CP211, 4.26 µM (active); in the experiment with CP215, 4.26 µM (active); in the experiment with CP217, 2.51 µM (active); in the experiment with CP237, 0.199 µM (active). Further, the Potency in the experiment on CP238 was 4.47 µM (active); in the experiment on CP247, 3.55 µM (active); in the experiment on CP250 it was 4.47 µM (active); in the experiment on CP252, 4.47 µM (active).

In the case of `CN(C(=O)CCCOc1ccc2[nH]c(=O)ccc2c1)C1CCCCC1`, the Potency entry with CP201, in the experiment on CP203, with CP211, in the experiment with CP215, in the experiment on CP217 and in the experiment with CP237 was “inactive” each time. In addition, the Potency entry in the experiment with CP238, in the experiment with CP250 and in the experiment with CP252 was “inactive” throughout.

For `C[C@H](CS)C(=O)N1CCC[C@H]1C(=O)O`, the Potency result in the experiment with CP201, in the experiment on CP203, in the experiment on CP215, in the experiment on CP217, in the experiment with CP237 and in the experiment on CP238 was “inactive” throughout. The Potency entry in the experiment on CP247, in the experiment with CP250 and in the experiment on CP252 was “inactive” in each case.

For `CC(C)NNC(=O)c1ccncc1`, the Potency entry in the experiment on CP201, in the experiment with CP203, with CP211, with CP215, in the experiment on CP237 and with CP238 was “inactive” in each case. Moreover, the Potency entry with CP247 and with CP250 was “inactive” each time.

Take `OCCN1CCN(CC/C=C2/c3ccccc3Sc3ccc(C(F)(F)F)cc32)CC1`: the Potency with CP201 is 10.7 µM (active); with CP203, 9.53 µM (active); with CP211 it was 5.36 µM (active); in the experiment on CP215, 12 µM (active); in the experiment with CP237 it was 10 µM (active); in the experiment on CP247, 8.91 µM (active). The Potency in the experiment with CP250 was 12.6 µM (active); in the experiment with CP252 it was 7.94 µM (active).

Take `NC(=O)c1cn(Cc2c(F)cccc2F)nn1`: the Potency result in the experiment on CP201, in the experiment with CP203, with CP211, with CP215, with CP217 and in the experiment on CP237 was “inactive” each time. Further, the Potency entry in the experiment with CP238, with CP247, with CP250 and with CP252 was “inactive” throughout.

Regarding `CCCN(CCC)CCc1cccc2c1CC(=O)N2`, the Potency entry in the experiment with CP201, in the experiment with CP203, in the experiment on CP211, in the experiment on CP215, in the experiment with CP217 and in the experiment on CP237 was “inactive” throughout. Besides, the Potency result with CP238, with CP247, in the experiment with CP250 and in the experiment on CP252 was “inactive” each time.

Consider `Cc1nnc(SCC2=C(C(=O)O)N3C(=O)[C@@H](NC(=O)Cn4cnnn4)[C@H]3SC2)s1`, for which the Potency entry in the experiment with CP201, with CP203, with CP211, with CP215, with CP217 and in the experiment with CP237 was “inactive” throughout. The Potency entry in the experiment with CP238, in the experiment on CP247, in the experiment with CP250 and in the experiment on CP252 was “inactive” each time.

For the molecule `CN(C)C(=O)Oc1ccc[n+](C)c1`, the Potency result with CP201, in the experiment with CP203, in the experiment with CP211, in the experiment on CP215, in the experiment on CP217 and with CP237 was “inactive” in each case. The Potency entry in the experiment with CP238, in the experiment with CP250 and in the experiment with CP252 was “inactive” throughout.

Take `COc1ccc(CCN(C)CCCC(C#N)(c2cc(OC)c(OC)c(OC)c2)C(C)C)cc1OC` (stereo unspecified): in the experiment with CP250, the Potency entry was “inactive”.

With `CCCCNc1ccc(C(=O)OCCN(C)C)cc1`, the Potency entry with CP203, with CP215, in the experiment on CP217, in the experiment with CP237, with CP238 and with CP247 was “inactive” each time. Further, the Potency result in the experiment on CP250 and with CP252 was “inactive” in each case.

For `CC(=O)[C@]1(O)Cc2c(O)c3c(c(O)c2[C@@H](O[C@H]2C[C@H](N)[C@H](O)[C@H](C)O2)C1)C(=O)c1ccccc1C3=O`, the Potency in the experiment with CP211 was 13.5 µM (active); with CP215, 10.7 µM (active); in the experiment on CP217, 5.01 µM (active); in the experiment with CP237, 3.55 µM (active); in the experiment on CP238, 7.08 µM (active); in the experiment with CP250, 6.31 µM (active). Besides, the Potency with CP252 is 7.94 µM (active).

On to `C=CCc1ccccc1OCC(O)CNC(C)C` (stereo unspecified), for which the Potency in the experiment with CP203 is 10.7 µM (active); in the experiment on CP237, 5.01 µM (active); in the experiment on CP238, 11.2 µM (active). Moreover, the Potency entry with CP250 was “inactive”.

On to `Cc1nc2ccccn2c(=O)c1CCN1CCC(C(=O)c2ccc(F)cc2)CC1`, for which the Potency result in the experiment on CP201, with CP211, in the experiment on CP215, in the experiment on CP217, in the experiment with CP238 and with CP250 was “inactive” throughout. In the experiment on CP252, the Potency entry is “inactive”.

As for `CN(C)CC[C@@H](c1ccc(Br)cc1)c1ccccn1`, the Potency entry with CP211, with CP217 and in the experiment on CP250 was “inactive” each time.

Consider `O=C1NCN(c2ccccc2)C12CCN(CCCC(c1ccc(F)cc1)c1ccc(F)cc1)CC2`, for which the Potency in the experiment on CP217 was 8.91 µM (active); in the experiment with CP237, 6.31 µM (active); in the experiment on CP238, 8.91 µM (active); with CP247, 7.08 µM (active); in the experiment with CP250 it was 10 µM (active); in the experiment with CP252, 7.08 µM (active).

As to `CN(C)CCN(Cc1cccs1)c1ccccn1`, the values for the Potency in the experiment on CP203, in the experiment on CP237 and in the experiment with CP238 were 12 µM (active), 2 µM (active) and 11.2 µM (active), respectively.

Turning to `COc1ccc(CN(CCN(C)C)c2ccccn2)cc1`, the Potency result in the experiment on CP201, in the experiment with CP211, in the experiment on CP215, in the experiment with CP217, in the experiment on CP238 and in the experiment on CP247 was “inactive” throughout. Further, the Potency result in the experiment with CP250 and with CP252 was “inactive” throughout. Moreover, in the experiment with CP237, the Potency was 5.01 µM (active).

With `CN(C)CCCN1c2ccccc2Sc2ccccc21`, the Potency with CP203 was 4.05 µM (active).

Values taken from PubChem BioAssay (NCATS).
